A selection: hits, their analogues and other compounds. The true share with any hit is near 6.2%.
ATXN2 expr inh = Primary qHTS for Inhibitors of ATXN expression. HEK-293 ATXN2-luciferase reporter, luminescence, 24 h. Potency, µM (doses to about 57 µM), for the others: top-dose activity change, negative = inhibition, usual class: inhibitors. 360,000 tested, 0.72% active. AID 1745845, 2022; also: % is scaled to controls: 0 for no effect and ±100 for the full control effect; nearly all actives have a fitted effect of over 55% in size
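ATXN2-luciferase reporter cells (luciferase flanked by upstream and downstream ATXN2 gene portions) were treated 24 h at 37 °C with compounds at up to 57 uM. SteadyGlo luminescence gave expression; GF-AFC fluorescence gave viability.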
ATXN viability = Viability Counterscreen for Primary qHTS for Inhibitors of ATXN expression; S2 cells (HEK-293 line with an ATXN2-luciferase reporter) viability, CellTiter-Fluor protease fluorescence, 24 h; 400,000 tested, 0.49% active; Potency, µM (titrated, usually from 56.7 µM), hits mostly cytotoxic; also: nearly all actives have a fitted effect of over 40% in size
KB-V1 MDR tox = qHTS assay for MDR1-selective chemotherapeutics: Primary screen using the drug-selected MDR subline cells KB-V1; KB-V1 MDR cells viability, CellTiter-Glo, 72 h; Potency, µM (series often up to 46.1 µM), hits mostly cytotoxic; 400,000 tested, 3.4% active; AID 1347076, 2019; also: % is scaled to controls: 0 for no effect and ±100 for the full control effect; nearly all actives have a fitted effect of over 60% in size
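KB-V1 MDR subline cells in DMEM (phenol-red free, 10% FBS) exposed to compounds in qHTS concentration series for 72 h at 37 degrees C. Viability read by CellTiter-Glo luminescence; concentration-effect curves fitted after normalization and correction.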
HT1080 IDH1KD tx = qHTS for induction of synthetic lethality in tumor cells producing 2HG: qHTS for the HT-1080-IDH1KD cell line | HT-1080 IDH1 knockdown viability, ATP luminescence, 48 h | Potency, µM (doses to about 46.1 µM), inactives show at the highest dose activity, negative = toxicity, usual class: cytotoxic | 360,000 tested, 2% active | AID 686971, 2013;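 also: 0% = DMSO wells and -100% = cell-free medium wells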
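Assay cells: HT-1080 with IDH1 knockdown, 750 per well, RPMI/5% FBS. Exposure: 48 h at 37 °C following 2 h pre-incubation. Read: CellTiter-Glo luminescence; fitted concentration-response, curve class assigned.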
KB-3-1 tox = qHTS assay for MDR1-selective chemotherapeutics: Primary screen using the parental adenocarcinoma cell KB-3-1 | 400,000 tested, 1.4% active | KB-3-1 viability, CellTiter-Glo ATP luminescence, 72 h | AID 1347075, 2019 | Potency, µM (top dose mostly 46.1 µM), hits mostly cytotoxic; also: % is scaled to controls: 0 for no effect and ±100 for the full control effect; nearly all actives have a fitted effect of over 60% in size
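Cytotoxicity in the drug-sensitive parental line KB-3-1 was scored as loss of CellTiter-Glo luminescence following 72 h incubation with compound. Values come from curve fitting of normalized concentration-response data.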
HT1080-NT tox = qHTS for induction of synthetic lethality in tumor cells producing 2HG: qHTS for the HT-1080-NT fibrosarcoma cell line. HT-1080-NT fibrosarcoma viability, CellTiter-Glo ATP luminescence, 48 h. Potency, µM (highest dose often 46.1 µM), for inactives: at the top dose activity, negative = less viability, most hits filed as cytotoxic. 360,000 tested, 1.6% active. AID 686970, 2013;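 also: NT is the 2HG producing partner of a matched IDH1 knockdown line; 0% = DMSO-treated cells and -100% = media-only wells without cells; nearly all actives have a fitted effect of over 55% in size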
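Toxicity toward the 2HG-producing NT line was scored as %Activity, normalised to DMSO and no-cell wells, from CellTiter-Glo luminescence after 48 hours' treatment.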
Active calls of the source: *; i = inactive; ? = inconclusive; · = no result given; [ ] = another dose, or the depositor's remark. Calls follow the shape of the dose curve; as a rule, active = well fitted curve in the direction sought with a large enough effect; inconclusive = small, poorly fitted or top-dose-only effect, or another doubt; inactive = no such curve, though single readings can be large; an effect the other way counts as inactive or inconclusive. Potency is read from the fitted curve at half-maximal effect.

SMILES	ATXN2 expr inh	ATXN viability	KB-V1 MDR tox	HT1080 IDH1KD tx	KB-3-1 tox	HT1080-NT tox
CCOC(=O)c1ccc(NS(=O)(=O)c2ccc(SC)cc2)cc1	-2%	i	23µM*	-11%	i	1%
CCOc1ccc(OCC)c(NC(=O)c2cc(-c3cccs3)nc3ccccc23)c1	4%	i	i	·	i	·
CC(=O)Nc1ccc(C(=O)N2CCCCC2c2cc(C(=O)Nc3cccc4c3CCCC4)no2)cc1 (stereo not given)	?	?	?	5.8µM*	?	16µM*
CC1=C(C)/C(=N\OS(=O)(=O)c2ccccc2)C=CC1=O	10µM*	11µM*	16µM*	8.9µM*	11µM*	7.1µM*
COc1ccc(C(=O)NC(Nc2ccccc2)C(Cl)(Cl)Cl)cc1 (stereo not given)	-17%	i	8.2µM*	-18%	?	-6%
CN1C(=O)C(O)(CC(=O)c2ccccc2O)c2cc(Br)ccc21 (stereo not given)	-23%	?	?	0%	?	16µM*
COc1c(C)c2c(c(O)c1CC=C(C)CCC(=O)O)C(=O)OC2	64%	·	·	·	·	·
CCCNC(=O)C1CCC(Cn2c(=O)c3sccc3n(CC(=O)N(CC)CC)c2=O)CC1 (stereo not given)	3%	i	?	·	i	·
COc1ccc(CCN2C(=O)CN(Cc3ccccc3)CC2=O)cc1OC	17%	i	6.5µM*	10%	i	17%
Cc1noc2ncnc(N3CCN(c4ccccc4F)CC3)c12	-16%	i	i	·	i	·
O=C(COc1ccc(S(=O)(=O)N2CCCCC2)cc1Cl)N1CCCC1	6%	i	i	-8%	i	0%
COc1cc(C(Nc2ccccn2)c2ccc3ccc(C)nc3c2O)cc(OC)c1O (stereo not given)	?	·	16µM*	15µM*	?	-29%
O=C(CCl)Nc1cc(S(=O)(=O)N2CCCCCC2)ccc1Cl	?	18µM*	12µM*	?	13µM*	23µM*
COc1ccc(S(=O)(=O)Nc2cccc(SC)c2)cc1OC	3%	i	7.3µM*	-29%	23µM*	-25%
O=C(c1cncc(Br)c1)N1CCC(N2CCCC2)CC1	-2%	·	·	·	·	·
COc1ccc(CC(=O)Nc2ccccc2-c2ccccc2)cc1OC	-26%	i	15µM*	-9%	?	-7%
O=C1c2cccc(OCC(=O)N3CCCc4ccccc43)c2CCN1Cc1ccc(Br)cc1	?	?	18µM*	?	18µM*	-27%
COc1ccc(-c2ccc(NS(=O)(=O)c3cccc(Cl)c3)cc2)nn1	2%	i	i	·	i	·
N#Cc1ccc(NC(=O)COc2ccccc2C(=O)Nc2ccccc2)cc1	·	·	?	·	i	·
CN1CCN(C(=O)CCCN2C(=O)/C(=C/c3cccc(Br)c3)SC2=S)CC1	?	11µM*	?	18µM*	?	?
CCCOc1ccc(C2C(=O)N(C3CCCCC3)CC(=O)N2CCC2=CCCCC2)cc1OC (stereo not given)	9%	i	i	·	i	·
COc1cc2c(C#N)c(N3CCCC3)nc(N)c2c(N)n1	9%	i	?	-2%	i	-2%
CCOC(=O)c1c(S(=O)(=O)N2CCC(C(=O)NCc3cccc(C)c3)CC2)c(C)n(C)c1C	9%	?	i	·	i	·
CC(=O)c1cccc(NC(=O)c2ccc(C)c(S(=O)(=O)N3CCOCC3)c2)c1	-9%	i	i	1%	i	0%
Cc1ccc2c(c1)c1nc3ccccc3nc1n2CCN1CCOCC1	-16%	i	21µM*	-15%	i	-13%
SMILES	ATXN2 expr inh	ATXN viability	KB-V1 MDR tox	HT1080 IDH1KD tx	KB-3-1 tox	HT1080-NT tox
CCN(CC)c1ccc(-c2nn3c(-c4cccnc4)nnc3s2)cc1	-25%	i	7.3µM*	-19%	21µM*	-29%
c1ccc(COc2cccc(-c3cc4nc(NCc5cccs5)ccn4n3)c2)cc1	-5%	i	?	7.3µM*	?	?
OCC1OC(n2cnc3c(/C=C(\O)c4ccccc4)ncnc32)C(O)C1O (stereo not given)	-9%	?	?	15µM*	?	?
Cc1cc(O)c(C(c2ccccc2)N2CCC(C)CC2)c(=O)n1Cc1ccco1 (stereo not given)	4%	i	i	·	i	·
COc1ccc(NS(=O)(=O)c2cc(NC(=O)C3CC3)ccc2N2CCCCC2)cc1	?	?	?	?	?	-21%
CC(C)c1ccc(NC(=S)NCc2cccs2)cc1	47%	i	23µM*	?	i	11µM*
NCCCC[C@H](NC(=O)[C@@H]1CCCN1C(=O)[C@@H]1CSSC[C@H](N)C(=O)N[C@@H](Cc2ccc(O)cc2)C(=O)N[C@@H](Cc2ccccc2)C(=O)N[C@@H](CCC(N)=O)C(=O)N[C@@H](CC(N)=O)C(=O)N1)C(=O)NCC(N)=O	·	i	·	·	·	·
O=c1[nH]c(SCc2ccccc2)ncc1S(=O)(=O)c1ccccc1	·	·	·	10%	·	10%
Cn1c2c(c3cnc4cc(Cl)ccc4c31)CN(Cc1ccc(Cl)cc1)CC2	·	·	i	·	?	·
CCOC(=O)/C(C#N)=C/c1cc2ccccc2nc1Cl	3%	i	i	?	i	-8%
CCOc1ccc(Br)cc1C1=CC(=O)C[C@H](c2ccc(OC)cc2)C1	-5%	i	16µM*	5.8µM*	5.8µM*	?
